The structures appear in SMILES notation. In all, about 86,000 compounds went through this assay and about 1,400 (1.6%) were called active. The entries come from a sample that favours actives as a whole. Unmarked numbers belong to inactive results. No stated cut-off is given here; in the data, active means inhibition above about 50%; inactive means the rest.

Sequence of Estrogen receptor (Homo sapiens) (P03372 whole entry, looked up, the tested form may be a part): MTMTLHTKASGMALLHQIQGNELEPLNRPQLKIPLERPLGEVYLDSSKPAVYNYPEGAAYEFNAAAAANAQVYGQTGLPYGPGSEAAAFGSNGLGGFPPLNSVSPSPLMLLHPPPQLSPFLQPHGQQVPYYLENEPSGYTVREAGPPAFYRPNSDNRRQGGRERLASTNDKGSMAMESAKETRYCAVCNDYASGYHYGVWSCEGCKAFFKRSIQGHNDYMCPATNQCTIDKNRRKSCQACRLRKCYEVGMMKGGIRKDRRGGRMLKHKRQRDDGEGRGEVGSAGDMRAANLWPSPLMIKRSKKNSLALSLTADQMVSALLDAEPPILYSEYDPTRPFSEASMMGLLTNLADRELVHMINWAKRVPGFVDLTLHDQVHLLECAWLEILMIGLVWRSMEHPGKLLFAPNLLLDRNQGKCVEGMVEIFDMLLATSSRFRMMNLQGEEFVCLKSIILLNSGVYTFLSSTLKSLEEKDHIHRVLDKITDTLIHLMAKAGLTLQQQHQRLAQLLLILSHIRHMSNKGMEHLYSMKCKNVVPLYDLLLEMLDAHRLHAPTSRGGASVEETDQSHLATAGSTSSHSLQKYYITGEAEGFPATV

The test has as its target Estrogen receptor (Homo sapiens) (UniProt P03372). The test can be described thus: blockers of SRC-1 peptide recruitment to ERα – biochemical, TR-FRET, ERα LBD, estradiol-bound, primary screen (AID 629).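 Further: 0% = receptor plus peptide control and 100% = peptide only without receptor.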 Conditions: TR-FRET ER-alpha LBD / SRC-1 peptide, at 25.6 µM, hits give high values.
Regarding `O=C(Nc1ccc2c(c1)OCCO2)c1ccncc1`, the inhibition is -22.6%.
Next, `COC(=O)C1=C(Nc2ccc(C)cc2)C=C(C)C(C(=O)OC)C1c1ccc(F)cc1` (configuration not stated): -7.97%.
Next, `Cc1cccc(-c2nc3c(c(SCC(=O)N4CCOCC4)n2)CCCC3)c1`: -17.1%; `Cc1ccc(-n2c(SCC(=O)Nc3ccc4c(c3)OCO4)nnc2-c2ccccn2)cc1`: -7.91%; `O=C(/C=C/NNC(=O)c1cccc(Br)c1)c1ccccc1`: -3.8%.
For the molecule `O=C1/C(=C/c2cccs2)CCc2ccccc21`, the inhibition is 5.05%.
Next, `COC(=O)c1cc(NC2c3ccccc3C(=O)N2c2ccc(Cl)cn2)cc(C(=O)OC)c1` (configuration not stated): 66.6% (active); `O=C(CSCc1c(F)cccc1Cl)NCC1CCCO1` (configuration not stated): -1.37%; `CCOC(=O)/C(C#N)=C\c1c(C)cc(C)c(COC(C)=O)c1C`: -6.55%.
Next, `Cc1ccc2[nH]c(=O)c(-c3nc4c(C)cccn4c3NCc3ccco3)cc2c1`: 92.7% [fluorescence artefact?] (active).
The figure for `COc1ccc(-c2nnc(SCc3cccnc3)o2)cc1` is -6.1%.
Turning to `COC(=O)c1ccccc1NC(=O)CN(Cc1ccc(Cl)cc1)S(C)(=O)=O`, the inhibition is 5.73%.
Next, `CCc1nc(N2CCN(c3nc(C)cc(C)n3)CC2)c2oc3ccccc3c2n1`: 49.1%; `CCn1c(=N)c(C(=O)NCCCOC)cc2c(=O)n3cccc(C)c3nc21`: -7.26%; `COc1ccc(CC(=O)Nc2ccc(-c3nnc(-c4ccccc4)o3)cc2)cc1`: 40.1%.
The figure for `CCC(C)n1[nH]c(=O)c2c(C)cc(C)nc21` (configuration not stated) is -1.94%; for `Oc1c(C(c2ccccn2)N2CCOCC2)ccc2cccnc12` (configuration not stated) it is 70% [fluorescence artefact?] (active).
For the molecule `COc1ccc(-c2ccc(-c3noc(-c4ccncc4)n3)c(OC)n2)cc1`, the inhibition is 59.7% (active).
The figure for `CS(=O)(=O)n1nc(-c2ccccc2)nc1NCc1ccco1` is -3%.
The figure for `CC(C)(C)n1nnnc1C(c1ccc(Cl)cc1)N1CCSCC1` (configuration not stated) is -5.89%; for `Oc1c(CN2CCN(c3ccc(F)cc3)CC2)cc(Cl)c2cccnc12` it is -0.01%; for `COc1ccc(S(=O)(=O)NCc2ccc(C(=O)N(C)Cc3ccco3)cc2)cc1` it is 2.78%.
Next, `Cc1cc(N2CCN(S(=O)(=O)c3ccc(C)c(C)c3)CC2)c2ccccc2n1`: 16.1%; `CCCCOc1ccccc1/C=c1/sc2nc(-c3oc4ccccc4c3C)nn2c1=O`: 50% (active); `O=C(c1cccnc1NCc1ccccc1)N1CCOCC1`: -6.49%.
Turning to `CCOC(=O)N1CCN(C(c2cccnc2)c2ccc3cccnc3c2O)CC1` (configuration not stated), the inhibition is 53.3% [fluorescence artefact?] (active).
The figure for `COc1ccc2[nH]c(=O)c(-c3noc(-c4ccc(F)cc4)n3)cc2c1` is 72.5% [fluorescence artefact?] (active).
Next, `CCOC(=O)C1=C(CSc2nnnn2C)N(C)C(=O)NC1c1ccccc1` (configuration not stated): -4.78%; `O=C(c1cccc(F)c1)N1CCC(O)(c2cccnc2)CC1`: 1.95%; `Cc1cc(C)c2c(n1)nn1c(N3CCOCC3)cc(C)nc21`: 10.7%.
The figure for `O=C(CSc1nc2cccnc2n1Cc1ccccc1)N1CCc2ccccc21` is 34.4%; for `O=C(NCCN1CCN(Cc2ccccc2)CC1)c1cc2c(=O)[nH]c3ccccc3c2s1` it is 24.2%; for `COc1ccc(-n2c(SCC(=O)Nc3ccc4c(c3)OCO4)nnc2C(C)N2CCCCC2)cc1` (configuration not stated) it is 55.2% (active).
As to `COCCNS(=O)(=O)c1cc(Br)ccc1OC`, the inhibition is 3.01%.
Take `COC(=O)c1cn(-c2ccccc2)nc1-c1cccnc1`: the inhibition is 1.49%.
The figure for `CCOc1ccc(S(=O)(=O)NCCSc2ccccc2)cc1` is 0.2%; for `Cc1ccc(S(=O)(=O)Oc2ccc(/C=N/NC(=O)c3c(Cl)cnn3C)cc2)cc1` it is -7.62%.
As to `C=CCO/N=C(\C)c1c(O)c(C)c(-c2ccccc2)n(-c2ccccc2)c1=O`, the inhibition was 2.56%.
On to `COCCCn1c(SCC(=O)Nc2ccccc2)nnc1-c1ccncc1`, for which the inhibition is -1.59%.
Regarding `Cn1c(=NC(=O)C2CC2)sc2cc(F)cc(F)c21`, the inhibition is -0.62%.
Regarding `O=C(CCN1c2ccccc2Sc2ccccc21)Nc1ccccc1`, the inhibition was -1.92%.
Next, `C=C(C)CNC(=S)/N=c1\scc(C)n1CC`: 64.7% [fluorescence artefact?] (active); `O=C(Cc1ccccc1)n1nc(-c2ccccc2)nc1NCc1ccco1`: -2.71%.
Next, `CCN1C(=O)/C(=C2/Sc3ccc(OC)cc3N2C)SC1=Nc1ccc(C)cc1`: 18.8%; `NC1=NC(=O)C2(COC(c3ccccc3Cl)OC2)S1` (configuration not stated): -0.98%.
With `OC(CN=c1sc2ccccc2n1CC(O)COc1ccccc1)COc1ccccc1` (configuration not stated), the inhibition is -21.1%.
Next, `Cc1ccc(Nc2nc(CSc3nnnn3-c3ccccc3)cc(=O)[nH]2)cc1`: 66.8% [fluorescence artefact?] (active).
Next, `CS(=O)(=O)N(CC(=O)N1CCN(Cc2ccc3c(c2)OCO3)CC1)c1ccc2c(c1)OCO2`: 2.04%; `CC1CCCCC1NC(=O)C1CCCN1S(=O)(=O)c1cccc2nsnc12` (configuration not stated): 11.2%.
Next, `COc1cc(-c2nc(-c3ccncc3)no2)cc(OC)c1OC`: -8.51%; `CC(C)(C)c1cc(=O)n2c(nc3ccccc32)[nH]1`: 11.3%; `Cc1nc(C)c(C(=O)Nc2cccc(C)c2C)o1`: 23.7%.
As to `O=C(c1cc2c(s1)CCC2)N1CCN(c2ccccc2)CC1`, the inhibition is 67.9% [fluorescence artefact?] (active).
Next, `CCS(=O)(=O)c1ccc2oc(SCC(=O)N3c4ccccc4CC3C)nc2c1` (configuration not stated): 14%.
Next, `CC(=O)NC1=NN(C(C)=O)C(C)(c2ccc(Cl)s2)S1` (configuration not stated): 2.57%; `COc1ccc(CN(C(=O)CSc2nnc(-c3ccc(OC)c(OC)c3)o2)c2ccc(F)cc2)cc1`: -6.76%; `Cc1nc(N2CCN(c3ncccn3)CC2)c2oc3ccccc3c2n1`: 54.3% [fluorescence artefact?] (active).
Next, `CCN(CC)C(=O)CN(c1cccc(OC)c1)S(=O)(=O)c1ccc(C)cc1`: 0.16%.
`CCOC(=O)c1c(NC(=O)c2ccc(Br)o2)sc2c1CCCC2`: the inhibition was 7.77%.
Next, `CC1(C)CCc2nc(SCc3ccccc3)c(C#N)cc2C1`: -2.01%; `Cc1cc(NC(=O)CSc2nc(C(C)C)nc3sc4c(c23)CCC(C)C4)no1` (configuration not stated): -14.6%; `COc1ccc(CN2CCn3ncc(C(=O)Nc4ccc(Cl)cc4Cl)c3C2=O)cc1`: 54.9% [fluorescence artefact?] (active).
The figure for `CCOc1ccc(-c2nnc(-c3ccco3)o2)cc1` is -0.96%.
`Cc1nc2c(c(=O)n1Cc1ccco1)c1nc3ccccc3nc1n2Cc1ccccc1`: the inhibition was 79.5% (active).
Take `COC(=O)c1cccc(N(C(=O)c2ccco2)C(C(=O)NC2CCCC2)c2ccco2)c1` (configuration not stated): the inhibition is -14.6%.
Take `COc1ccc(CCn2c(=N)c(C(=O)NCc3ccco3)cc3c(=O)n4cccc(C)c4nc32)cc1`: the inhibition was 65.7% [fluorescence artefact?] (active).
Next, `Cc1cc(NC(=O)CCC(=O)N(CC(=O)NCC2CCCO2)c2ccccc2C)no1` (configuration not stated): 26%; `O=C(CCn1c(SCC(=O)c2ccccc2)nc2ccccc2c1=O)NCc1ccc(F)cc1`: 47.2%.
Next, `O=C(NCc1ccco1)c1cnn2c(C(F)(F)F)cc(-c3ccco3)nc12`: 6.58%; `C=CCn1c(CC(=O)Nc2cccc(OC)c2)nnc1SCC(=O)NC1CCCCC1`: -5.03%; `CCCc1ccc(-c2csc(NC(=O)Cc3cccs3)n2)cc1`: 7.36%.
As for `COc1ccc(CC(=O)Nc2ccc(-c3nnc(-c4ccc(C)cc4)o3)cc2)cc1`, the inhibition is 8.24%.
Take `O=C(CN1CCCCCC1)N1c2ccccc2Sc2ccc(C(F)(F)F)cc21`: the inhibition is -9.51%.
For `Cc1cc2c(c(=O)n1Cc1ccco1)C(c1ccccc1)C(C#N)=C(N)O2` (configuration not stated), the inhibition is -11.1%.
Next, `CS(=O)(=O)c1ccc2c(c1)SC1=NC(=O)/C(=C/c3ccco3)C(=N)N12`: 82.8% [fluorescence artefact?] (active); `Cc1ccc(C(=O)COc2cccc(NC(=O)c3ccco3)c2)cc1`: 6.84%.
Turning to `COC(=O)c1c(NC(=O)CSc2nncs2)sc2c1CCCCC2`, the inhibition was -1.55%.
The figure for `CCOC(=O)Cc1csc(NC(=O)CSc2nnc(-c3cccnc3)n2Cc2ccco2)n1` is -5.63%; for `Cc1ccc2nc(SC(C)C(=O)NCc3ccco3)[nH]c2c1` (configuration not stated) it is 0.42%.
Take `CC(C)(C)c1ccc(C(=O)NCC(=O)OCN2C(=O)c3ccccc3C2=O)cc1`: the inhibition is 0.65%.
The figure for `COc1ccc(-c2nc3ccccc3n2CCC(C)C)cc1OC` is 0.74%; for `COc1ccc(Cl)cc1C(=O)Nc1ccc(N(C)C(C)=O)cc1` it is 9.29%.
The figure for `O=C(Nc1ccc(Oc2ccccc2)cc1)c1ccco1` is 0.33%; for `O=C(NCc1ccccn1)c1ccc2nc(-c3ccco3)c(-c3ccco3)nc2c1` it is 88% [fluorescence artefact?] (active); for `CCOc1cc(C(=O)Nc2c(C)ccc3nsnc23)cc(OCC)c1OCC` it is 8.18%.
Next, `CC1Cc2ccccc2N1C(=O)CSc1nc2ccccc2o1` (configuration not stated): -8.05%; `O=C(CCC(=O)c1cccs1)NCc1ccccc1`: 3.23%.

In general, inhibition refers to the change of the read-out against control, counted positive when it falls.

These data come from PubChem BioAssay AID629 (Emory University Molecular Libraries Screening Center, 2007).
